Only some compounds are listed: those with a hit (about 1.8% of all), similar ones and a draw of the others.
Beta cell apopt: beta cell apoptosis inhibition; actives 0.8% (n = 300,000); protection from apoptosis, % (test concentration not listed); INS-1E cytokine-induced death, ATP luminescence, 48 h; percent of positive-control rescue, neutral wells zero;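 active means Every replicate reaches about 75%, or at least half do and their mean reaches it too, limit read from the data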;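 further: 0% = cytokine-treated negative control wells and 100% = positive control rescue; higher means more ATP so stronger rescue from cytokine killing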
Gli-Sufu antag: Gli-Sufu pathway antagonism; AID 588413; Sufu-KO-LIGHT fibroblasts, Gli luciferase reporter luminescence; actives 0.74% (n = 340,000); inhibition, % at 5 µM;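 active means inhibition above about 55%, limit read from the data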;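 further: 0% = DMSO-treated cells and 100% = wells with medium but no cells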
Jurkat NFkB inh: inhibitors of the PMA/ionomycin-induced NF-kB reporter in Jurkat cells; actives 0.53% (n = 330,000); PMA/ionomycin-induced NF-kB luciferase reporter, luminescence; inhibition, % at 4 µM; in the data active means inhibition above about 50%
697 NFkB inh: lowers PMA/ionomycin-induced NF-kB signal in 697 B cells. 697 B-cell NF-kB luciferase reporter, 16 h. inhibition, % at 4 µM. actives 0.33% (n = 330,000). AID 435022; in the data active means inhibition above about 35%
Jurkat NFkB conf: lowers PMA/ionomycin-induced NF-kB signal in Jurkat cells; AID 435020; actives 27% (n = 2,700); inhibition, % at 4 µM; Jurkat NF-kB luciferase, 16 h; shares compounds with Jurkat NFkB inh;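 active means inhibition reaching about 45% at 4 µM in either replicate, limit read from the data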;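 further: plate controls were PMA/ionomycin stimulated DMSO wells for no effect and unstimulated DMSO wells for full effect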
697 NFkB conf: inhibitors of the PMA/ionomycin-induced NF-kB reporter in 697 B cells, retest; actives 35% (n = 2,000); shares compounds with 697 NFkB inh; 697 B-cell NF-kB luciferase, 16 h; AID 449746; inhibition, % at 4 µM; in the data active means inhibition mostly above about 28%, no sharp cut-off; inactive means mostly below about 22%
An asterisk follows results filed as active; i = inactive; · = no result shown.

SMILES | Beta cell apopt | Gli-Sufu antag | Jurkat NFkB inh | 697 NFkB inh | Jurkat NFkB conf | 697 NFkB conf
COc1cc([C@@H]2c3cc4c(cc3[C@H](O)[C@H]3COC(=O)[C@H]23)OCO4)cc(OC)c1OC | · | 46.7 | 72.5* | -326.8 | 62.3* | -96.4
Nc1c(C(=O)O)cnc2c(-c3ccc(Cl)cc3)cnn12 | -1.3 | -83.0 | -61.3 | -144.1 | · | ·
COc1ccc(-c2csc(Nc3ccccn3)n2)cc1OC | -3.9 | -105.4 | -178.2 | -265.3 | -101.8 | -92.9
O=c1c2ccccc2nc2sc(Nc3ccc(F)cc3)nn12 | 11.5 | -68.1 | -157.4 | -154.0 | -41.5 | ·
CC(=O)N1CCN(C(=O)c2ccc3c(c2)OCCO3)CC1 | 4.6 | 0.8 | 16.3 | 16.2 | · | ·
CC(C)(C)c1ccc(-c2nc(-c3ccncc3)no2)cc1 | 31.5 | -39.1 | -192.7 | -354.5 | -69.0 | -379.0
Cc1cc(CSc2ccccc2)ccc1NC(=O)c1ccc(CN2CCOCC2)cc1 | 7.0 | 40.1 | 70.0* | 48.9* | 72.5* | 46.7*
CCCc1cc(C(=O)Nc2nccs2)cs1 | -28.5 | -58.3 | -165.7 | -87.5 | -109.2 | ·
CCOC(=O)c1c(NC(=O)c2c(-c3ccccc3)noc2C)sc(C)c1-c1ccccc1 | 5.8 | -6.7 | -28.2 | i | · | i
COCC(=O)N(Cc1cc2ccc(C)cc2[nH]c1=O)c1ccc(OC)cc1 | -8.2 | 0.3 | -6.1 | -3.3 | · | ·
O=C(OCC(F)(F)F)c1cccc(COc2ccc3ccccc3c2)c1 | -1.8 | -128.0 | 76.9* | 57.8* | 42.1 | 33.4*
CCCCCc1ccc(OCCC[n+]2ccccc2)c(CCCCC)c1 | 113.2* | 82.8* | 62.7* | 60.1* | 54.9* | 56.7*
Cc1ccc(NC2=Nc3ccccc3CS2)cc1 | 1.0 | -24.9 | -182.2 | -330.7 | -140.6 | -341.4
O=C(CCN1C(=O)NC2(CCCC2)C1=O)Nc1ccc(-c2nc3ccccc3s2)cc1 | · | -73.9 | -180.6 | -264.1 | -80.5 | -332.3
COc1ccc2[nH]c3c(c2c1)CCn1c-3nc2ccccc2c1=O | 7.1 | -113.2 | -181.0 | -487.5 | -126.6 | -317.9
COc1ccc(S(=O)(=O)N2CCCC(C(=O)N3CCN(c4ccccc4)CC3)C2)cc1Cl (configuration not stated) | 1.8 | 11.3 | -16.6 | -12.5 | · | ·
CC(C)c1ccc(NC(=O)c2ccc(Br)o2)cc1 | 6.3 | -91.9 | -172.1 | -262.4 | -118.9 | -294.6
CCCCN(C)C(=O)c1cc2cc3ccc(OC)cc3nc2s1 | 9.8 | -105.4 | -185.1 | -275.4 | -132.4 | -265.9
CCCCCCn1ccc(=N)cc1 | 120.3* | 5.2 | 62.7* | 72.3* | 56.2* | 73.5*
CCn1c(=O)c2cc(C(=O)NCCN3CCOCC3)sc2c2ccccc21 | -4.1 | 14.3 | -13.8 | 21.7 | · | ·
COc1ccccc1CNC(=O)COC(=O)c1ccccn1 | -0.8 | 1.5 | -6.5 | -17.2 | · | ·
COc1ccc(-c2c[n+]3c(n2-c2ccc(C)cc2)CCCCC3)cc1 | 126.7* | 78.9* | 79.3* | 51.0* | 60.9* | 65.2*
COc1ccc(-n2ncc3c(NCC(C)C)ncnc32)cc1 | -5.8 | -88.4 | -185.4 | -326.9 | -136.0 | -300.2
CC(NC(=O)Cn1c(=O)oc2cc(S(=O)(=O)N3CCCC3)ccc21)c1ccccc1 (configuration not stated) | · | 7.4 | 6.9 | 5.1 | · | ·
CC(=O)Nc1cccc(-c2csc(Nc3ccc(C)cn3)n2)c1 | 5.9 | -127.3 | -200.8 | -346.8 | -87.8 | -315.1
SMILES | Beta cell apopt | Gli-Sufu antag | Jurkat NFkB inh | 697 NFkB inh | Jurkat NFkB conf | 697 NFkB conf
O=C(CSc1cccc2cccnc12)OCC(=O)c1ccc(Br)cc1 | -7.3 | 2.0 | 10.7 | 9.7 | · | ·
Cn1cnnc1SCC(=O)Nc1cc(S(=O)(=O)N2CCCCCC2)ccc1Cl | -4.0 | -4.1 | 4.1 | 10.5 | · | ·
Cc1nc(C)c(C(=O)N/N=C/c2c[nH]c3ccccc23)s1 | -9.0 | -32.0 | 34.3 | -34.9 | · | ·
Cc1ccc(Cn2ccsc2=NC(=O)CCl)cc1 | 37.7 | 48.5 | 78.2* | 94.2* | 50.7* | 98.3*
COc1cc(/C=N/NC(=S)Nc2cccc(C(=O)O)c2)ccc1O | -12.0 | -9.1 | 54.5* | 37.9* | 49.6* | 38.0*
Cc1ccc(NC(=O)CSc2nnc(CNC(=O)c3c(F)cccc3Cl)o2)cc1 | -4.0 | -9.1 | -1.4 | 21.2 | · | ·
COc1cccc(CC(=O)NC2CCCN(Cc3ccc(Cl)cc3)C2)c1 (configuration not stated) | · | 22.9 | -9.4 | -21.3 | · | ·
CCOc1cccc(C(=O)Nc2ccc3[nH]ncc3c2)c1 | -3.3 | -46.2 | -150.6 | -26.7 | -63.1 | ·
CSc1ccc(/C=N/n2c(COc3ccccc3)n[nH]c2=S)cc1 | -1.0 | 0.4 | -14.1 | 10.3 | · | ·
